High-throughput results (PubChem BioAssay)
Sampled rows, rich in hits. Any-hit rate of the full collection: about 8.1%.
SW480 rerep = A quantitative high throughput screen for small molecules that induce DNA re-replication in SW480 colon adenocarcinoma cells; SW480 DNA re-replication, Hoechst DNA content imaging, 48 h; Potency, µM (titrated, usually from 46.1 µM), for the others: top-dose re-replication activation, actives largely listed as activators; hit rate 1.8% among 340,000; further: % of control where 0% means no effect; nearly all actives have a fitted effect of over 55% in size
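Per well, 250 cells were exposed to pinned compound for 48 hr. Nuclear DNA was visualised with Hoechst (40 min, 37 C) and total object intensity recorded by fluorescence scanning.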
ELG1 repair inh = qHTS screen for small molecules that inhibit ELG1-dependent DNA repair in human embryonic kidney (HEK293T) cells expressing luciferase-tagged ELG1. HEK293T ELG1-luciferase reporter, luminescence, 16 h; DNA damage induced by 5-fluorouridine. Potency, µM (series often up to 46.1 µM), for the others: top-dose activity change, negative = inhibition, most hits filed as inhibitors. hit rate 2.3% among 330,000. AID 504467, 2011; further: on the % scale 0 is the no-effect control and ±100 the full control effect; nearly all actives have a fitted effect of over 55% in size
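Overnight (16 hr) co-exposure of 2,000 cells/well to 5-fluorouridine and compound at 37 °C preceded detection. Luciferase was quantified via ONE-Glo luminescence; loss of signal denotes inhibition.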
KB-3-1 cytotox = qHTS assay for MDR1-selective chemotherapeutics: Primary screen using the parental adenocarcinoma cell KB-3-1. KB-3-1 viability, CellTiter-Glo ATP luminescence, 72 h. Potency, µM (doses to about 46.1 µM), actives largely listed as cytotoxic. hit rate 1.4% among 400,000. AID 1347075, 2019; further: on the % scale 0 is the no-effect control and ±100 the full control effect; nearly all actives have a fitted effect of over 60% in size
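72 h, 37 °C compound treatment of KB-3-1 parental cells; CellTiter-Glo added, 10 min, luminescence read. Data corrected against DMSO-only plates and normalized before curve fitting.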
MCF10A rerep = A quantitative high throughput screen for small molecules that induce DNA re-replication in MCF 10a normal breast cells; MCF 10A DNA re-replication, Hoechst nuclear intensity, 48 h; Potency, µM (doses to about 46.1 µM), for inactives: at the top dose activity, positive = re-replication, usual class: activators; hit rate 2.9% among 350,000; further: % of control where 0% means no effect; nearly all actives have a fitted effect of over 50% in size
KB-V1 cytotox = qHTS assay for MDR1-selective chemotherapeutics: Primary screen using the drug-selected MDR subline cells KB-V1; Potency, µM (highest dose often 46.1 µM), hits mostly cytotoxic; KB-V1 MDR cells viability, CellTiter-Glo, 72 h; hit rate 3.4% among 400,000; further: on the % scale 0 is the no-effect control and ±100 the full control effect; nearly all actives have a fitted effect of over 60% in size
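qHTS viability screen in drug-selected KB-V1 MDR cells: 72 h compound treatment at 37 degrees C, ATP luminescence end point.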
Numbers without * were called inactive; [ ] = another dose, or the depositor's remark. The call rests on the fitted dose curve; in most records, active means well fitted curve in the direction sought with a large enough effect; inconclusive means small, poorly fitted or top-dose-only effect, or another doubt; inactive means no such curve, though single readings can be large; an effect the other way counts as inactive or inconclusive. Potency means the concentration at half of the fitted maximal effect.

O=C1CCCN1c1ccc(S(=O)(=O)NCCOc2ccccc2)cc1 was read as SW480 rerep 2%[9.22 µM], ELG1 repair inh inconclusive, KB-3-1 cytotox inactive, MCF10A rerep -3% and KB-V1 cytotox inactive.
Screening COc1ccccc1N(C)S(=O)(=O)c1ccc(C(=O)Nc2nc(C)cs2)cc1 returned SW480 rerep 6%, ELG1 repair inh 13µM*, KB-3-1 cytotox inactive, MCF10A rerep inconclusive and KB-V1 cytotox inconclusive.
Screening O=C(Nc1ccccc1N1CCCCC1)c1ccc(-c2ccc(Cl)cc2)o1 returned SW480 rerep 2.9µM*, ELG1 repair inh 1%, KB-3-1 cytotox 8.2µM*, MCF10A rerep inconclusive and KB-V1 cytotox 21µM*.
For Cc1cccc(-c2nc(Nc3cccc(O)c3)c3ccccc3n2)c1 the results were SW480 rerep 8%, ELG1 repair inh inconclusive, KB-3-1 cytotox inactive, MCF10A rerep 21µM* and KB-V1 cytotox inactive.
COCC(=O)N1CCC(Oc2ccc(C(=O)NCCCC3CCCC3)cc2)CC1 was read as SW480 rerep -4%, ELG1 repair inh 28%, KB-3-1 cytotox inconclusive, MCF10A rerep -9% and KB-V1 cytotox 9.2µM*.
COc1ccc(C(=O)CC(Nc2ccc([N+](=O)[O-])cc2)c2ccc(Cl)cc2)cc1 (stereo not given) was read as SW480 rerep inconclusive, ELG1 repair inh 16µM*, KB-3-1 cytotox inactive, MCF10A rerep 13% and KB-V1 cytotox 6.5µM*.
COc1cccc(C(C(=O)Nc2ccc(F)cc2)N(C(=O)Cn2nnc3ccccc32)C2CC2)c1 (stereo not given) was read as SW480 rerep inconclusive, ELG1 repair inh inconclusive, KB-3-1 cytotox inactive, MCF10A rerep -6% and KB-V1 cytotox inconclusive.
`Cc1ccc(S(=O)(=O)N2CCN(c3ccc(C(=O)N4CCOCC4)cc3[N+](=O)[O-])CC2)cc1` gave SW480 rerep -6%, ELG1 repair inh 18µM*, KB-3-1 cytotox inactive, MCF10A rerep inconclusive and KB-V1 cytotox 2.9µM*.
`CCc1nnc(NC(=O)C2CCCN(C(=O)c3ccoc3)C2)s1` (stereo not given) gave KB-3-1 cytotox inactive and KB-V1 cytotox inactive.
For S=c1[nH]nc(-c2cccnc2)n1/N=C/c1ccccc1 the results were SW480 rerep -13%, ELG1 repair inh inconclusive, KB-3-1 cytotox inactive, MCF10A rerep 7% and KB-V1 cytotox inactive.
For Cc1ccc(S(=O)(=O)n2nc(C)cc2C)cc1 the results were SW480 rerep -3%, ELG1 repair inh 0%, KB-3-1 cytotox inactive, MCF10A rerep inconclusive and KB-V1 cytotox inactive.
Screening CCNS(=O)(=O)c1ccc2c(c1)NCC2 returned SW480 rerep 5.8µM*, ELG1 repair inh 2%, KB-3-1 cytotox inactive, MCF10A rerep -5% and KB-V1 cytotox inactive.
COc1ccc2c(c1)OC[C@H]1[C@H]2N2C(=O)c3cc(C)ccc3NC(=O)[C@@]2(C)[C@H]1c1ccccc1 was read as SW480 rerep 10µM*, ELG1 repair inh -3%, KB-3-1 cytotox inactive, MCF10A rerep inconclusive and KB-V1 cytotox inactive.
For COc1ccc(OC)c(S(=O)(=O)NCCc2sc(-c3cccnc3)nc2C)c1 the results were KB-3-1 cytotox inactive and KB-V1 cytotox inconclusive.
CC(/C=N/N1CCN(c2ccccn2)CC1)=C\c1ccccc1 was read as SW480 rerep 1%, ELG1 repair inh inconclusive, KB-3-1 cytotox inactive, MCF10A rerep 13% and KB-V1 cytotox 21µM*.
`COCCNC(=S)Nc1ccc2nc(N3CCCC3)cc(C)c2c1` gave SW480 rerep -9%, ELG1 repair inh 0%, KB-3-1 cytotox inactive, MCF10A rerep 27% and KB-V1 cytotox 16µM*.
For COc1ccc(S(=O)(=O)N2CCc3ccccc32)cc1C(=O)O the results were SW480 rerep -8%, ELG1 repair inh -10%, KB-3-1 cytotox inactive, MCF10A rerep 3% and KB-V1 cytotox inactive.
Screening CCCCCCc1cc2cc(S(=O)(=O)c3ccc(C)cc3)c(=O)oc2cc1O returned SW480 rerep 18µM*, ELG1 repair inh -12%, KB-3-1 cytotox inactive, MCF10A rerep inconclusive and KB-V1 cytotox inactive.
For COc1cc2ccccc2cc1C(=O)N/N=C/c1cccs1 the results were KB-3-1 cytotox 2.3µM* and KB-V1 cytotox 9.2µM*.
Screening CCOC(=O)c1cnc2c(ccc3ccccc32)c1Nc1ccc(Cl)cc1 returned KB-3-1 cytotox inactive and KB-V1 cytotox inactive.
`COC(=O)c1ccc(OC(=O)c2ccc(OCc3c(C)noc3C)c(OC)c2)cc1` gave ELG1 repair inh 11%.
COc1ccc(N2CCN(C(=O)Cn3c(-c4cccs4)cc4ccccc43)CC2)cc1 was read as KB-3-1 cytotox inactive and KB-V1 cytotox inactive.
For CC1=CC(C)(C)Nc2ccc(OC(=O)CCN3C(=O)c4ccccc4C3=O)cc21 the results were SW480 rerep 9.2µM*, ELG1 repair inh 5%, KB-3-1 cytotox inconclusive, MCF10A rerep 6.5µM* and KB-V1 cytotox inconclusive.
Screening CN(C)c1ccc(/C=C2\C=Cc3ccccc32)cc1[N+](=O)[O-] returned KB-3-1 cytotox inactive and KB-V1 cytotox inactive.
For Cc1cc(C)c(Cn2c3ccccc3c3cnn(CC(=O)NCCCc4ccccc4)c(=O)c32)c(C)c1 the results were KB-3-1 cytotox inactive and KB-V1 cytotox inactive.
For CC[n+]1c(/C=C(\C)Nc2ccccc2)sc2ccccc21 the results were SW480 rerep -7%, ELG1 repair inh 0%, KB-3-1 cytotox inconclusive, MCF10A rerep 12% and KB-V1 cytotox 21µM*.
CN(c1ccccc1C(=O)Nc1ccccc1C(=O)NCc1ccco1)S(C)(=O)=O was read as SW480 rerep 17%, ELG1 repair inh -2%, KB-3-1 cytotox inactive, MCF10A rerep 2% and KB-V1 cytotox 15µM*.
